Measurements: the supplement of paper PMC10849652
Of roughly 7,900 targets only a part is listed; those with a hit were picked by preference. About 0.6% of all pairs of compound and target were hits. A number with no mark means an inactive call.

Experiments:
Experiment in all cases: log2 fold change, soluble protein after heating vs DMSO (PISA); higher = thermal stabilisation; K562 cells, 10 uM, 30 min; active = over 0.2 and 3.5 SD of the protein, either way, in both replicates (recomputed)
IRAK-1-4 Inhibitor I = compound: C1COCCN1CCN2C3=CC=CC=C3N=C2NC(=O)C4=CC(=CC=C4)[N+](=O)[O-] [IRAK-1-4 Inhibitor I]
Summary of the method: (§1)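 For each measurement, 10 μM compound was applied for 30 min to K562 cells at 2×10^6 cells/mL. Aliquots were heated for 3 min across 48°C-58°C, pooled, and extracted in PBS with 0.5% NP-40 at 4°C; the supernatant after 21,000xg for 90 min was soluble protein. This was quantified by TMTpro 16plex LC-MS/MS with channel sums equalised, and thermal stability was reported relative to control samples from duplicates, on a log2 fold-change scale.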

ibrutinib = compound: C=CC(=O)N1CCC[C@@H](n2nc(-c3ccc(Oc4ccccc4)cc3)c3c(N)ncnc32)C1 [ibrutinib]
Summary of the method: as §1

[1] = compound: CC(=O)c1cnc2ccc(-c3cc(Cl)c(O)c(Cl)c3)nc2c1N[C@H]1CC[C@H](CN(C)C)CC1
Summary of the method: as §1

ralimetinib = compound: CC(C)(C)Cn1c(N)nc2ccc(-c3[nH]c(C(C)(C)C)nc3-c3ccc(F)cc3)nc21 [ralimetinib]
Summary of the method: as §1

[2] = compound: CC(C)(O)CC(=O)NCCn1ccc2ncnc(Nc3ccc(Oc4cccc(C(F)(F)F)c4)c(Cl)c3)c21
Summary of the method: as §1

[3] = compound: CC(C)C1=C2N=C(C=C(N2N=C1)NCC3=CC=CC=C3)NCCCCCCN
Summary of the method: as §1

[4] = compound: CC(C)C[C@@H](C=O)NC(=O)[C@H](CC(C)C)NC(=O)[C@H](CC(C)C)NC(=O)OCc1ccccc1
Summary of the method: as §1

pinometostat = compound: CC(C)N(C[C@H]1O[C@@H](n2cnc3c(N)ncnc32)[C@H](O)[C@@H]1O)[C@H]1C[C@@H](CCc2nc3cc(C(C)(C)C)ccc3[nH]2)C1 [pinometostat]
Summary of the method: as §1

[5] = compound: CC1=C(C(CC(=O)N1)C2=CC=C(C=C2)C(F)(F)F)C(=O)NC3=C(C=C4C(=C3)C=NN4)F
Summary of the method: as §1

[6] = compound: CC1=C(C2=C(C=C1)C(=O)C3=CC=CC=C3N2CCCN)C
Summary of the method: as §1

[7] = compound: CC1=C(C=C(C=C1)NC(=O)C2=CC(=CC=C2)C(C)(C)C#N)NC3=CC4=C(C=C3)N=CN(C4=O)C
Summary of the method: as §1

[8] = compound: CC1=C(C=C(C=C1)NC(=O)C2=CC(=CC=C2)N(C)C)NC(=O)C3=CC=C(C=C3)O
Summary of the method: as §1

[9] = compound: CC1=CC=C(C=C1)SC2=C3C=C(SC3=CN=C2)C(=O)N
Summary of the method: as §1

[10] = compound: CC1=NC(=CC=C1)C2=C(N=C(N2)C(C)(C)C)C3=CC4=NC=CN=C4C=C3
Summary of the method: as §1

Nexturastat A = compound: CCCCN(Cc1ccc(C(=O)NO)cc1)C(=O)Nc1ccccc1 [Nexturastat A]
Summary of the method: as §1

vemurafenib = compound: CCCS(=O)(=O)Nc1ccc(F)c(C(=O)c2c[nH]c3ncc(-c4ccc(Cl)cc4)cc23)c1F [vemurafenib]
Summary of the method: as §1

[11] = compound: CCCS(=O)(=O)Nc1ccc(F)c(C(=O)c2c[nH]c3ncc(Cl)cc23)c1F
Summary of the method: as §1

[12] = compound: CCCc1cc(C)[nH]c(=O)c1CNC(=O)c1cc(-c2ccnc(N3CCN(C)CC3)c2)cc2c1cnn2C(C)C
Summary of the method: as §1

givinostat = compound: CCN(CC)Cc1ccc2cc(COC(=O)Nc3ccc(C(=O)NO)cc3)ccc2c1 [givinostat]
Summary of the method: as §1

barasertib = compound: CCN(CCCOc1ccc2c(Nc3cc(CC(=O)Nc4cccc(F)c4)[nH]n3)ncnc2c1)CCOP(=O)(O)O [barasertib]
Summary of the method: as §1

Sequence of UniProt Q8NI08 (Q8NI08 whole entry, looked up): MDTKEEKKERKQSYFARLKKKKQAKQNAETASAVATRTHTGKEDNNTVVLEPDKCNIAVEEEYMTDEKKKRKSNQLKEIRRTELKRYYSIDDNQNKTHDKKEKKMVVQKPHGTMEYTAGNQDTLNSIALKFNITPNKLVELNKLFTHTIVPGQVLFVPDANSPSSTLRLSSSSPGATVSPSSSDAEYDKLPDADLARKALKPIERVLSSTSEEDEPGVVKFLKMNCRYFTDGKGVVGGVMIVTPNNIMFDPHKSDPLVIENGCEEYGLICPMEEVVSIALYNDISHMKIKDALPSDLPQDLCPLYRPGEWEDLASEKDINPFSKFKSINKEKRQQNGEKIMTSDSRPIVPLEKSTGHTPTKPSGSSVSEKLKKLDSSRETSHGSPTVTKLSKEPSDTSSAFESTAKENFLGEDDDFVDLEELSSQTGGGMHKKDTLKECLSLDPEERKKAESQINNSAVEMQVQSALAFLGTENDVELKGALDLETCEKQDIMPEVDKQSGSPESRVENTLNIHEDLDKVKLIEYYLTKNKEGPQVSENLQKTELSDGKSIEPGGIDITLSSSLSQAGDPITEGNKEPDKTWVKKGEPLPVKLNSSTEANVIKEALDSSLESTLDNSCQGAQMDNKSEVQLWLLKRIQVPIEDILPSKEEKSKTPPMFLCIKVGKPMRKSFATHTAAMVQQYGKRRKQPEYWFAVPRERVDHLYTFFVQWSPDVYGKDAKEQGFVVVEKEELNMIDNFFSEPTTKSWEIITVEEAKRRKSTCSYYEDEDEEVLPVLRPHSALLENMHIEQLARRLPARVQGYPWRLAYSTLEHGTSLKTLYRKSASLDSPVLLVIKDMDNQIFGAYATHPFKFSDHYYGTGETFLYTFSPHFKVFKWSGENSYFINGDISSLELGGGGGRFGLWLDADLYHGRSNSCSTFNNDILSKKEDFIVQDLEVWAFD
Sequence of UniProt Q16621 (Q16621 whole entry, looked up): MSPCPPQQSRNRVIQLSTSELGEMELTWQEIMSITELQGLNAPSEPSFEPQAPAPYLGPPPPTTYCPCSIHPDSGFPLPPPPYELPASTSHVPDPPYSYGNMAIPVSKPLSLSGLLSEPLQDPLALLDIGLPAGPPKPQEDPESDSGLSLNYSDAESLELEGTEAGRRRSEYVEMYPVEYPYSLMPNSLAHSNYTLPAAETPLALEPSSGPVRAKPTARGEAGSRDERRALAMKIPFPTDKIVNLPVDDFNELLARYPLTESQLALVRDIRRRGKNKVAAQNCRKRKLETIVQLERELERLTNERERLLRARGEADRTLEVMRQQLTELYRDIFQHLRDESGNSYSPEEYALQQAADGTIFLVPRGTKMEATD
Sequence of UniProt Q15738 (Q15738 whole entry, looked up): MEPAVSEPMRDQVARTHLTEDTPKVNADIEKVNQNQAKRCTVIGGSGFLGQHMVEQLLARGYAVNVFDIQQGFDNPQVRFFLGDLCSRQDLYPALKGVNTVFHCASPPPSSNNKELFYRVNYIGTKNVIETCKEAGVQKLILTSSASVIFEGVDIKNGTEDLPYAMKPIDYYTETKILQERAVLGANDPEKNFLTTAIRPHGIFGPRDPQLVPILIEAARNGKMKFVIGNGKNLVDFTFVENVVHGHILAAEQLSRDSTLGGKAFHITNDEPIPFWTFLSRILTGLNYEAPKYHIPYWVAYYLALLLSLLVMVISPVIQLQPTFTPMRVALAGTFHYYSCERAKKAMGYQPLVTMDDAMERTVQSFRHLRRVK
Sequence of UniProt Q8N4C8 (Q8N4C8 whole entry, looked up): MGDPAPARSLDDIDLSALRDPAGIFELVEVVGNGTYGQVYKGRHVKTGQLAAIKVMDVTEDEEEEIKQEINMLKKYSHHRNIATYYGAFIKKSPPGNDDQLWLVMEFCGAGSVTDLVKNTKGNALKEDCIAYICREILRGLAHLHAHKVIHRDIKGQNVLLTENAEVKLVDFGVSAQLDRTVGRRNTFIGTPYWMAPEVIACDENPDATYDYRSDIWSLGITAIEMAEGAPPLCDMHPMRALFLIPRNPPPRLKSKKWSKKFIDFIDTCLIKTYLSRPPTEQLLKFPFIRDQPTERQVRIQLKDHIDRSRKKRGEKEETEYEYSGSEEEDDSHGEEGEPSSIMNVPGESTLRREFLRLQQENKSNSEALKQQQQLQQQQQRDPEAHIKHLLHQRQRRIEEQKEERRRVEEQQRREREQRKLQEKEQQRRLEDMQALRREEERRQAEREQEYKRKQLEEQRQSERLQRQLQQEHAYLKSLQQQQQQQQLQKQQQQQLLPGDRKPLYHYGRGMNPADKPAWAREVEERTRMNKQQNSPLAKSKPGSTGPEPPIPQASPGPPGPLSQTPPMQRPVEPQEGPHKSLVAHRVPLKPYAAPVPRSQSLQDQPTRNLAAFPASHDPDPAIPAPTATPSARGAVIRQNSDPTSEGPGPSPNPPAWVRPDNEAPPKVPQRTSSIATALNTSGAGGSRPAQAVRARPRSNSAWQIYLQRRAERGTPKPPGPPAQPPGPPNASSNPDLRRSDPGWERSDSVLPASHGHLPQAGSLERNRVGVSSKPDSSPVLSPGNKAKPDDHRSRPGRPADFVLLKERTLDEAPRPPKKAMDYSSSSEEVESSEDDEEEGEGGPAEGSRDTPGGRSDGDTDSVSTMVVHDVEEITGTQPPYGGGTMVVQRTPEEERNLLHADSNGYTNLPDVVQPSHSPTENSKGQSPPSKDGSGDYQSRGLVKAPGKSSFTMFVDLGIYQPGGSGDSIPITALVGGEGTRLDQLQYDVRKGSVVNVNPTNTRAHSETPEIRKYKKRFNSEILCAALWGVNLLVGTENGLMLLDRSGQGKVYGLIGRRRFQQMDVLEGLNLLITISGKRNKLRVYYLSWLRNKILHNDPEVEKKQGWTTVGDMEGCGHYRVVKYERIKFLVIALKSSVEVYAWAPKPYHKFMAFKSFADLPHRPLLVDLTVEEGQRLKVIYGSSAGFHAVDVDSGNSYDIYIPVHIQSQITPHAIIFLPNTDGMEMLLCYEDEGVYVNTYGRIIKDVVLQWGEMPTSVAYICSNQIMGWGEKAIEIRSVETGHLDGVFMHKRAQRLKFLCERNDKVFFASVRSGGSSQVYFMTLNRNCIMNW
Sequence of UniProt P30419 (P30419 whole entry, looked up): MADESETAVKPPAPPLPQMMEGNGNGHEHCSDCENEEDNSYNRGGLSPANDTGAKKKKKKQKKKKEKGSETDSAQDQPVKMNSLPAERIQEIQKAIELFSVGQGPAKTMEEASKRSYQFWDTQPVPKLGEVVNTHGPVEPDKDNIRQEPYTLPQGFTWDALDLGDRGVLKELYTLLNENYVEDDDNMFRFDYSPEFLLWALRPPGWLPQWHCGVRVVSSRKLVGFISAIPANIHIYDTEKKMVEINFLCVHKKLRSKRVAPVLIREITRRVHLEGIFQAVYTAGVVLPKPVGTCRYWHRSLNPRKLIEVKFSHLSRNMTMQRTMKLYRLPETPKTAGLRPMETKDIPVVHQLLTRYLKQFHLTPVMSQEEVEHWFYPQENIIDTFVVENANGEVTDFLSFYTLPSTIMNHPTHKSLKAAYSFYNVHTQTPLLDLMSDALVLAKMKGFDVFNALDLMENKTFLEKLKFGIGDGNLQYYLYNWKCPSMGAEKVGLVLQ
Sequence of UniProt O75323 (O75323 whole entry, looked up): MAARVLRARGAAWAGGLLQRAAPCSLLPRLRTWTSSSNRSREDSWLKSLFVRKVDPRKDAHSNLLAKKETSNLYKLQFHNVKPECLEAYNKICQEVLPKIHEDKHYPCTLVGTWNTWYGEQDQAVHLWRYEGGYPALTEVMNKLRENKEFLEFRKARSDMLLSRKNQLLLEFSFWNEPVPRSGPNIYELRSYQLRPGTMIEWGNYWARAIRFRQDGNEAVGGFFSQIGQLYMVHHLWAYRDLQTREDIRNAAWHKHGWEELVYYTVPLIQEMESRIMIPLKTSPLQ
Sequence of UniProt Q9NZT2 (Q9NZT2 whole entry, looked up): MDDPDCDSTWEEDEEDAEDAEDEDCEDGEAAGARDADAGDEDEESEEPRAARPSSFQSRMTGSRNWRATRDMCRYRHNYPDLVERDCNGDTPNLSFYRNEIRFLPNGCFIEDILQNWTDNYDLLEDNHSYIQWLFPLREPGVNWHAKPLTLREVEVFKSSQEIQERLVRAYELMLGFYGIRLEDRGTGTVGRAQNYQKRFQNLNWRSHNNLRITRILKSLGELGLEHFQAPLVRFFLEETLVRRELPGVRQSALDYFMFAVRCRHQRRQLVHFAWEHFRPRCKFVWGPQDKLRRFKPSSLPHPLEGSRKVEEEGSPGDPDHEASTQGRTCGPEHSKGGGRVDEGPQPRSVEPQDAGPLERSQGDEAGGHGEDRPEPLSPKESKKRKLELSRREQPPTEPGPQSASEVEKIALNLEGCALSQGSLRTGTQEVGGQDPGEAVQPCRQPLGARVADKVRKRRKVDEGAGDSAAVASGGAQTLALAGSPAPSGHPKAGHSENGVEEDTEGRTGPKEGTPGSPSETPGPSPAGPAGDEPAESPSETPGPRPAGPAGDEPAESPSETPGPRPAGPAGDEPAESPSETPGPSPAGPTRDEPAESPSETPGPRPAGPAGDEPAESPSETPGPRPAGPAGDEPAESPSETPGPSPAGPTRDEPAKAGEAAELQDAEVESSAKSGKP

| Target | log2 fold change (IRAK-1-4 Inhibitor I) | log2 fold change (ibrutinib) | log2 fold change [1] | log2 fold change (ralimetinib) | log2 fold change [2] | log2 fold change [3] | log2 fold change [4] | log2 fold change (pinometostat) | log2 fold change [5] | log2 fold change [6] | log2 fold change [7] | log2 fold change [8] | log2 fold change [9] | log2 fold change [10] | log2 fold change (Nexturastat A) | log2 fold change (vemurafenib) | log2 fold change [11] | log2 fold change [12] | log2 fold change (givinostat) | log2 fold change (barasertib) |
| --- | --- | --- | --- | --- | --- | --- | --- | --- | --- | --- | --- | --- | --- | --- | --- | --- | --- | --- | --- | --- |
| NSDHL (UniProt Q15738) | 0.004 | 0.193 | -0.049 | -0.01 | 0.173 | -0.084 | -0.024 | -0.078 | -0.021 | 0.056 | 0.073 | -0.005 | 0.029 | -0.001 | -0.111 | 0.07 | -0.027 | -0.031 | -0.013 | -0.004 |
| NIPSNAP2 (UniProt O75323) | 0.018 | 0.115 | -0.084 | -0.054 | 0.049 | 0.014 | -0.015 | -0.034 | 0.002 | 0.031 | 0.06 | -0.044 | 0.055 | 0 | -0.072 | 0.06 | 0.029 | 0.007 | -0.081 | 0.019 |
| MRPS6 (UniProt P82932) | -0.193 | -0.007 | -0.079 | 0.012 | -0.158 | -0.003 | -0.009 | -0.007 | 0.003 | -0.139 | 0.081 | -0.052 | 0.006 | 0.128 | 0.076 | 0.1 | 0.059 | 0.062 | 0.037 | -0.017 |
| NFE2 (UniProt Q16621) | 0.053 | -0.039 | 0.016 | -0.06 | 0.01 | -0.119 | 0.184 | -0.001 | 0.037 | -0.285 (active) | -0.09 | 0.064 | 0.017 | 0.034 | 0.044 | -0.087 | 0.043 | -0.009 | 0.087 | -0.003 |
| MRPS27 isoform 2 (UniProt Q92552) | -0.116 | 0.019 | -0.002 | 0.069 | -0.104 | -0.161 | -0.011 | -0.022 | -0.021 | -0.06 | 0.037 | -0.022 | 0.006 | 0.039 | 0.151 | 0.064 | 0.035 | 0.051 | 0.055 | -0.016 |
| OGFR (UniProt Q9NZT2) | -0.023 | 0.001 | -0.235 | -0.014 | 0.109 | -0.028 | -0.008 | 0.149 | 0.036 | 0.044 | -0.023 | 0.018 | -0.022 | 0.035 | 0.057 | 0.075 | 0.002 | 0.01 | -0.02 | 0.125 |
| NCOA7 (UniProt Q8NI08) | 0.017 | -0.056 | -0.075 | 0.052 | -0.005 | -0.088 | 0.072 | 0.019 | -0.033 | -0.009 | 0.068 | -0.045 | 0.015 | 0.016 | 0.012 | 0.008 | -0.005 | 0.024 | 0.045 | 0.009 |
| MINK1 (UniProt Q8N4C8) | -0.018 | 0.038 | -0.715 (active) | -0.081 | 0.053 | 0.021 | 0.044 | 0.049 | -0.017 | 0.061 | -0.04 | 0.038 | -0.003 | 0.029 | -0.007 | -0.004 | 0.024 | 0.003 | -0.007 | -0.016 |
| NMT1 (UniProt P30419) | 0.023 | 0.028 | 0.017 | 0.017 | -0.047 | -0.053 | 0.008 | 0.037 | 0.009 | -0.051 | -0.012 | -0.006 | -0.012 | 0.021 | -0.036 | -0.013 | 0 | 0.023 | -0.284 (active) | -0.015 |
